Positions count from the first letter of the chain named.
Legend:
Assay in all cases: protein-binding microarray (PBM); PBM: ~300 nM protein, 6 mM HEPES pH 7.8, 80 mM KCl, 0.5 mM EDTA, 0.5 mM EGTA, 6% glycerol, 35 ng/ul poly-dIdC, 1% milk, 1 h, room temperature; Ap Aiptasia and Nv Nematostella (sea anemones) / Co Capsaspora / Aq Amphimedon (sponge) / Dm Drosophila / Hu human; RHD is the Rel homology domain; high values mean tight binding
Details in all cases: dsDNA, one strand shown
[1] = target: T1, GST-Ap-NF-kB RHD (Exaiptasia pallida (Aiptasia), UniProt A0A913YAJ5 2-422)
T1 sequence: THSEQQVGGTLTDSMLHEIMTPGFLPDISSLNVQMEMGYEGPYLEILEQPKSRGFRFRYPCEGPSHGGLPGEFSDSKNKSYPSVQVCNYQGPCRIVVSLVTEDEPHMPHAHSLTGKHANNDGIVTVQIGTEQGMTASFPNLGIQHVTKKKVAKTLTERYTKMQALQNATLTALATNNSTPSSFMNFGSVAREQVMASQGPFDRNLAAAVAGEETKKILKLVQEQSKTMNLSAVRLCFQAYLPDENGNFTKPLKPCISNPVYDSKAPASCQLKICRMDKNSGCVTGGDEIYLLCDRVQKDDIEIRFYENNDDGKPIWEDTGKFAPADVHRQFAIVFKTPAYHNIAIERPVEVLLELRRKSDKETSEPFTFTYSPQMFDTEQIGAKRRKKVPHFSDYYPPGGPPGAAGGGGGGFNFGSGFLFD

[2] = target: T2, GST-Nv-NF-kB (Cys allele) (Nematostella vectensis, UniProt E5G601 2-411)
T2 sequence: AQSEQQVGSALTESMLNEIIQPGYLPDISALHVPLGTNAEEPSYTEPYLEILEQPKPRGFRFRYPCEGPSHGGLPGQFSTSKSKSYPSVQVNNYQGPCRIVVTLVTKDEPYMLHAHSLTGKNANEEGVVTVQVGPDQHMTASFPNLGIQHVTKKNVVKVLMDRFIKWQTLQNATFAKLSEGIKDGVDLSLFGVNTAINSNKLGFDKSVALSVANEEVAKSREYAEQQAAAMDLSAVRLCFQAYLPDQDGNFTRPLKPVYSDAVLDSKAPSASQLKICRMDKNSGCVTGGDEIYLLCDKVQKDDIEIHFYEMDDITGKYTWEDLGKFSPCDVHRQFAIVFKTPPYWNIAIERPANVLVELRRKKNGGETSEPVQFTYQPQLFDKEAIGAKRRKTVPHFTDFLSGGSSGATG

[3] = target: T3, GST-Co-NF-kB (Capsaspora owczarzaki, UniProt F1ARL5 200-546)
T3 sequence: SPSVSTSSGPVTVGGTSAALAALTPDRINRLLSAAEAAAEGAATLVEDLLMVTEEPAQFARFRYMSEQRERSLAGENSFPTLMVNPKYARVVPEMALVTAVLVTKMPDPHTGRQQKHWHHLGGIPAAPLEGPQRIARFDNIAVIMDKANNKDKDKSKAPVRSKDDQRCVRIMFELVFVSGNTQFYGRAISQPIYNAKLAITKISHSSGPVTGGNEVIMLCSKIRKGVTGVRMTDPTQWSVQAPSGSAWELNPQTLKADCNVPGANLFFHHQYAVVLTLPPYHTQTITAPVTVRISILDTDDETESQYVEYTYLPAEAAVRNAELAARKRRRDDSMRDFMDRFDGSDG

[4] = target: T4, GST-Dm-Relish (Drosophila melanogaster, UniProt Q94527 99-473)
T4 sequence: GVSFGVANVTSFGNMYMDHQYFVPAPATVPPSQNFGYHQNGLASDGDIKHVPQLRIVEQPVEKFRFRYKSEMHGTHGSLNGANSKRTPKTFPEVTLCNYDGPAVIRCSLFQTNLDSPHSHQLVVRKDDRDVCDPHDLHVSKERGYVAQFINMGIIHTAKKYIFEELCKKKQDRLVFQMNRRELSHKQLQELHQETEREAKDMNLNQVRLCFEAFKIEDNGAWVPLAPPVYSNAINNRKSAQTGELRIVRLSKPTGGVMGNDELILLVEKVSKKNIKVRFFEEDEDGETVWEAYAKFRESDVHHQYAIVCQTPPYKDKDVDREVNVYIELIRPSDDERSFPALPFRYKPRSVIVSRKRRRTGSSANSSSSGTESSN

[5] = target: T5, GST-Aq-NF-kB (Amphimedon queenslandica, UniProt A9Y5G7 2-389)
T5 sequence: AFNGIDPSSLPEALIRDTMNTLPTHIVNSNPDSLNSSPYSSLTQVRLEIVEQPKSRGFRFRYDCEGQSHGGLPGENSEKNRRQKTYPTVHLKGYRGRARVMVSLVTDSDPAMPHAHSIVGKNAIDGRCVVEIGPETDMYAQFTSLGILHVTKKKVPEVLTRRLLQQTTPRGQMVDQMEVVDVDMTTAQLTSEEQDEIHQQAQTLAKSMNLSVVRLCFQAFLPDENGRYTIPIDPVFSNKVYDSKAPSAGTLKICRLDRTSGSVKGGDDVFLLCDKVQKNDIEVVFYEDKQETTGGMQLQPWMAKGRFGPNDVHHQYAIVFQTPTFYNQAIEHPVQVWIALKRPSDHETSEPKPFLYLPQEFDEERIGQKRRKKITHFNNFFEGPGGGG

[6] = target: GST-Hu-p50 (Homo sapiens, UniProt P19838 7-356)
Chain of GST-Hu-p50 (P19838 7-356): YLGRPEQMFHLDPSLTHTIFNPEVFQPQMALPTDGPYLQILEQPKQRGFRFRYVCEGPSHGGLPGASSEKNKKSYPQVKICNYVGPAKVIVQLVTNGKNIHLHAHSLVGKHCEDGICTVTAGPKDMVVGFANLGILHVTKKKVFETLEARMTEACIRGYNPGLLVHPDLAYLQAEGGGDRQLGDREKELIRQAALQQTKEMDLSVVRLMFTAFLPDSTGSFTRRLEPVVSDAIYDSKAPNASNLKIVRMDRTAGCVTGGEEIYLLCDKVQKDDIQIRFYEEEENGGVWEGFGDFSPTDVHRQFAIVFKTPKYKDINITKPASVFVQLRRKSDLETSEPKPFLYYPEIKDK

[7] = target: T6, GST-Nv-NF-kB (Ser allele) (Nematostella vectensis, UniProt A7UNT2 2-411)
T6 sequence: T2 sequence with Q21R, C66S, S207N, E215Q, V217A, E225K, A268E, D399E

Sequence	binding signal [1] [z-score]	binding signal [2] [z-score]	binding signal [3] [z-score]	binding signal [4] [z-score]	binding signal [5] [z-score]	binding signal [6] [z-score]	binding signal [7] [z-score]
CCGATTAACATCAAAAAATCCCTTGATGTTAATCGGGTCTTGATTCGCTTGACGCTGCTG	6.16	7.58	1.77	8.1	7.46	5.47	–
CCGATTAACATCATACTTCCCCATGATGTTAATCGGGTCTTGATTCGCTTGACGCTGCTG	3.97	4.88	4.69	3.18	3.58	4.41	–
CCGATTAACATCAAAAATTCACCTGATGTTAATCGGGTCTTGATTCGCTTGACGCTGCTG	1.56	2.59	1.24	5.78	2.74	4	–
CCGATTAACATCACCCCGCCCCCTGATGTTAATCGGGTCTTGATTCGCTTGACGCTGCTG	4.32	3.28	3.91	4.16	4.28	4.24	–
CCGATTAACATCACCAAACCCCCTGATGTTAATCGGGTCTTGATTCGCTTGACGCTGCTG	6.25	4.31	2.03	5.55	4.31	6.3	–
CCGATTAACATCAGGGGGTTGCATGATGTTAATCGGGTCTTGATTCGCTTGACGCTGCTG	5.29	3.67	2.22	4.83	4.08	5.29	–
CCGATTAACATCAAAGCACCCCCTGATGTTAATCGGGTCTTGATTCGCTTGACGCTGCTG	4.9	3.86	3.63	3.26	4.36	4.35	–
CCGATTAACATCAGGAGTCCCCCTGATGTTAATCGGGTCTTGATTCGCTTGACGCTGCTG	8.32	6.17	4.42	8.71	6.95	5.55	–
CCGATTAACATCAGAAGACCCCCTGATGTTAATCGGGTCTTGATTCGCTTGACGCTGCTG	5.66	3.66	1.79	4.9	4.82	4.45	–
CCGATTAACATCAAATACCCCCCTGATGTTAATCGGGTCTTGATTCGCTTGACGCTGCTG	7.87	5.54	6.37	6.76	6.24	5.42	–
CCGATTAACATCAGGGATACACCTGATGTTAATCGGGTCTTGATTCGCTTGACGCTGCTG	2.29	1.83	1.56	2.76	3.45	2.49	–
CCGATTAACATCACAGAAACCCCTGATGTTAATCGGGTCTTGATTCGCTTGACGCTGCTG	5.66	4.62	1.21	6.6	4.61	5.39	–
CCGATTAACATCAAACCTTCCCCTGATGTTAATCGGGTCTTGATTCGCTTGACGCTGCTG	4.68	5.62	6.54	3.12	4.92	4.13	–
CCGATTAACATCAGGGAGTTTACTGATGTTAATCGGGTCTTGATTCGCTTGACGCTGCTG	3.14	4.14	1.37	5.53	5.6	4.19	–
CCGATTAACATCAAAACACCCCCTGATGTTAATCGGGTCTTGATTCGCTTGACGCTGCTG	6.39	5.71	5.54	6.95	6.53	6.04	–
CCGATTAACATCAGGGGGAGTACTGATGTTAATCGGGTCTTGATTCGCTTGACGCTGCTG	6.52	4.73	5.82	9.03	6.58	5.94	–
CCGATTAACATCAGAAAATCACCTGATGTTAATCGGGTCTTGATTCGCTTGACGCTGCTG	2.77	3.28	–	6.91	3.39	5.67	–
CCGATTAACATCAGGACTGCCCCTGATGTTAATCGGGTCTTGATTCGCTTGACGCTGCTG	3.49	4.13	–	3.18	7.05	4.09	–
CCGATTAACATCAGGGGGTGGAATGATGTTAATCGGGTCTTGATTCGCTTGACGCTGCTG	3.47	3.19	4.5	2.66	3.65	4.42	–
CCGATTAACATCACAGAGTCCCCTGATGTTAATCGGGTCTTGATTCGCTTGACGCTGCTG	6.36	4.8	2.26	5.12	4.31	5.59	–
CCGATTAACATCACGGTGTTTCCTGATGTTAATCGGGTCTTGATTCGCTTGACGCTGCTG	1.53	1.22	–	2.06	2.67	2.96	–
CCGATTAACATCAATTCCCCCCGTGATGTTAATCGGGTCTTGATTCGCTTGACGCTGCTG	7.28	–	8.8	5.54	5.76	5.76	6.61
CCGATTAACATCAAAAAAACACCTGATGTTAATCGGGTCTTGATTCGCTTGACGCTGCTG	3.14	4.03	–	4.97	4.34	6.24	–
CCGATTAACATCACTAAACCCCCTGATGTTAATCGGGTCTTGATTCGCTTGACGCTGCTG	6.72	4.83	3.32	7.51	4.92	6.25	–
CCGATTAACATCAGGGGTAGAACTGATGTTAATCGGGTCTTGATTCGCTTGACGCTGCTG	1.85	–	5.07	–	1.92	1.99	1.11
CCGATTAACATCAGGGAGTGCCCTGATGTTAATCGGGTCTTGATTCGCTTGACGCTGCTG	2.83	2.18	–	3.85	5.66	1.98	–

From article PMC5700166
